According to the supplement of paper PMC6555819:

Test system: VDR:RXRa (NR concentration 270 nM, RXRa partner concentration 90 nM)
Assay: PBM binding z-score (relative to random genomic background probes); higher = stronger binding; sequences stand for … in GC…GCGATTGACAGCGTAGAATGAAGG
Method: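 Protein-binding microarray (Agilent 4x180K custom design, double-stranded 60-nt probes: 5' GC cap, 34-nt variable region, 24-nt constant primer region; full probe sequence given). Purified or IVT nuclear receptor:RXRα heterodimers (3:1 NR:RXRα, mostly 270:90 nM) or homodimers were incubated for 1 h in PBS with 2% milk and no ligand, then detected with Alexa488 antibodies. Fluorescence from o1-orientation probes (~5 replicates averaged) was converted to z-scores against 500 random hg19 background probes. Variable regions are seed direct-repeat (DR0–DR5) sites, all their single-nucleotide variants and half-site ablations.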

Sequence	PBM binding z-score
ATCGAAAGGTCGAAGGTGAGTATCCCCACCCGAA	2.53
CAAACTAGGTCAAGCGGTCAAAGTCCGCTTCCCG	2.99
ATCTCTAGGTAAAGTTCAGTGAGAGATCGATAGA	1.64
CCTACTGGGCCAAAGGTAATTGATTCCAATGCTC	-0.387
TCATATAGGTATACAGGTGAAAGTCCGTAAGTTA	1.07
CCTTACGGGTCACTCCAGCTTATAGCATCGGAGT	2.73
ACGAGTTGGTCAGCTGAGGTCACACACAATTCGG	4.62
TCTAGCAGGCCAGAGGCTCACTCAAGAGGTACGG	-0.485
TCATATAGGTAAATGCTAGGTGAACGTCCGATCT	0.914
TGAGTGAGGTTAAAGATCAGGGAACGTGGCGTCG	1.66
CAGCCTAGGTCAGGGGCAGTATAGGAGGAACGTT	0.806
TCTTGTAGTTCAAAGGTTAAGAAAGCCGAAGCCT	3.68
ATCGAAAGGTCGTGGTGAGTATAGAGAAAGGGAA	3.85
TCTATTAATTGATTAGGGCAACCGAAACAGCGGA	0.405
TCTTATAGGTAAAGGTGAAAGTCGAACGATATGA	1.25
CCTCGGAGGACAACAGGAGGTCACAGCTGCCAGA	3.53
TGAACGAGGTTATAAGATCAGGGAACGTTGCAAA	0.923
CAGCCTAGGTCAGGGCCACTATAGGAGGAACGTT	0.305
TTACCTAGGTGAGCTGAGGTCGTTGATCCAACTC	3.05
TCTTGTAGATCGACAGGAGGTTAAGAAAGATCGA	0.501

Sequence	PBM binding z-score
GCTGCTAGGTGAGGTTGGTCAGCTAACGGGTACG	-0.472
TAGCGTAGGTCATTGGGCCAGTATAGTACGCATC	2.41
ACTATTAGTTGAGACGAGGTCAACCGATAGGTTG	4.47
TAGCCTAGGTCATTCAGGGGCCAGTAAAGAAAGC	3.21
CGTGCAAGGTCATAGGAGGTCAGTGAAGACAGAT	6.87
ACTAGTTGGTCAGCTGAAGTCACACACAATTCGG	-0.103
CGAACTAGGTCAAGGACCGTGAATCTCCGCACGC	0.799
CGAACTAGGTGAAGGACAGTGAATCTCCGCACGC	-0.403
ATATTTAGGTTACATCCGGGTCATTCAGGCTATG	4.13
CCGACTGGCGCAGAAAGGTTACCATACCATCCGG	0.29
ACTAGCTGGCCAAGTTTGGGTCACTCAAACAAAG	0.228
TCATATAGGTAATACAGGTGAAATTCGGCATCTA	1.12
CGAACGAGGGCATGAGTCGATAGCAAATGCCGAT	0.359
ACTATTAGTTGACCTAGGGCAACCGATACGACGC	1.96
CAGCCTAGGTCAGGGCCGGTATAGGAGGAACGTT	0.178
TCTATTAGTTGGAGGGCAACCGACGAGTCCGTTT	1.27
CCTGCTAGGTCAATGGTCAGCAAAAGCAGCTCGC	0.941
CCGACTGGGGCATAAGGTTACCGTAAGCCAGCCC	0.108
GCTTGTAGATCAAGGTTCAGAAAGACTAAGCTAA	0.919
TCTCGGAGGATACGAAGGTCAGAGCTTTCCAGAG	0.765
